Results published in PubChem BioAssay (NCI).
About 79,000 compounds went through this panel and 15% of them were active in at least one assay; those are over-represented in the sample as a whole. A number with no mark means an inactive call. No stated cut-off is given here; in the data, active means growth inhibition above about 70%; inactive means the rest.

Assay: NCI Yeast Anticancer Drug Screen. Data for the mec2-1 strain (AID 157)
Settings: S. cerevisiae mec2-1 strain, at 50.0 µM, active compounds read high
How it was run: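 Vehicle-treated cultures served as reference for growth inhibition of compound-exposed mec2-1 yeast.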

In order of falling growth inhibition:
1. CC(=O)OC12CC3CCC4C(CCC5(C)C(C(C)CCCC(C)C)CCC45)C3(C)CC1O2 (stereo not given)  48.4%
2. O=C1C(N=Cc2c(O)ccc3ccccc23)CON1C(c1ccccc1)(c1ccccc1)c1ccccc1 (stereo not given)  37.5%
3. CCc1nc2cc(F)ccc2[nH]c1=O  24.2%
4. CC(C)OC(=O)c1cc(N)ccc1Cl  23.4%
5. Nc1cn[nH]c(=O)n1  20.6%
6. CCCCCCC(C#N)(CCN(C)C)c1ccccc1 (stereo not given)  18.7%
7. Nc1c(S(=O)(=O)O)cc(Br)c2c1C(=O)c1ccccc1C2=O  15.8%
8. O=C(Nc1ccccc1Cl)c1ccc(Cl)cc1  14.9%
9. O=C(N/N=C\c1coc([N+](=O)[O-])c1)N/N=C/c1ccoc1  14.2%
10. N#CC(C(=O)C(=O)Nc1cccc(C(F)(F)F)c1)c1c(Cl)cccc1Cl (stereo not given)  11.6%
11. O=C(O)C1(NO)CCCCC1  6.7%
12. CCOC(=O)N1C(c2ccccc2)N(c2ccccc2)C(c2ccccc2)N1C(=O)OCC (stereo not given)  4.65%
13. CS(=O)(=O)OCC1NC(=O)C(COS(C)(=O)=O)NC1=O (stereo not given)  2.8%
14. O=C(OC1COC(n2c(=O)oc3ccc(Cl)cc32)C(OC(=O)c2ccccc2)C1OC(=O)c1ccccc1)c1ccccc1 (stereo not given)  2.5%
15. Nc1ccc(C(=O)Nc2ccc3c(ccc4ccccc43)c2)cc1  2.35%
16. O=C(Cc1ccccc1)Nc1cccc2ccccc12  1.7%
17. COc1cc(C(O)C(CO)Oc2c(OC)cc(C3OCC4C(c5cc(OC)c(O)c(OC)c5)OCC34)cc2OC)ccc1O (stereo not given)  1.4%
18. CCCC(C)C(=O)OC1CCCCC1 (stereo not given)  1.3%
19. O=S(=O)(N1CCCCC1)N1CCCCC1  -0.85%
20. O=C(c1nc2ccccc2[nH]1)N1CCN(c2ccccc2)CC1  -1.55%
21. O=C1c2ccccc2C(=O)N1/N=C\c1ccc(O)cc1  -3.6%
22. CC(C)CC1NC(=O)C(C(C)C)NC(=O)CC(C)COC(=O)C(CC(C)C)N(C)C(=O)C(C(C)C)NC(=O)C(C(C)C)OC1=O (stereo not given)  -3.7%
23. COc1cc(/C=C/C(=O)Oc2ccccc2)ccc1C(=O)O/C=C/c1ccccc1  -4.7%
24. COc1ccc(/C=C2\N=C(c3ccc([N+](=O)[O-])cc3)OC2=O)cc1  -6%
25. CNc1ccn(C2OC(CO)C(O)C2O)c(=O)n1 (stereo not given)  -7.5%
26. CCOC(=O)c1c[nH]c2c(=O)n(C)c(=O)[nH]c12  -7.75%
27. CSC1=Nc2ccccc2N=C(c2ccccc2)C1  -10.8%
28. O=C(CO)c1ccc(-c2ccccc2)cc1  -12.4%
29. Cc1c2n(c(=O)[nH]c1=O)C1OC(CO)C(N=[N+]=[N-])C1O2 (stereo not given)  -15.9%
30. O=[N+]([O-])C1C=Nc2ccccc2N=C1  -16.6%
31. CC(=O)SC1CC2CCC1C2 (stereo not given)  -18.2%
32. COc1ccc(C(=O)N/N=C/c2c(C)n(C)n(-c3ccccc3)c2=O)cc1  -18.6%
33. Cc1ccc(S(=O)(=O)n2ccnc2)cc1  -21.9%
34. O=C(O)C1=CN=C(C(=O)O)NN1  -23.2%
35. Cc1cnc(N)s1  -23.9%
36. CN(C)C(=S)/N=c1\ssc(=S)n1Cc1ccccc1  -24.9%
37. COc1ccc(C2OC(=O)C(=O)C2=O)cc1OC (stereo not given)  -25.4%
38. Cc1cc(=O)n2c(n1)Nc1ccccc1C2  -26%
39. O=S1(=O)OCOS(=O)(=O)OCO1  -28.6%
40. CCOC(=O)N(CCCl)C(=O)C(C)C  -39.1%

Assay: NCI Yeast Anticancer Drug Screen. Data for the sgs1 mgt1 strain (AID 161);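 further: 0% = growth of cultures given vehicle only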
Settings: S. cerevisiae sgs1 mgt1 strain, at 50.0 µM, active compounds read high
How it was run: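 Genetically altered yeast, compound exposure, growth inhibition relative to vehicle.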

In order of rising growth inhibition:
1. COc1ccc(C(=O)N/N=C/c2c(C)n(C)n(-c3ccccc3)c2=O)cc1  -61.2%
2. Cc1c2n(c(=O)[nH]c1=O)C1OC(CO)C(N=[N+]=[N-])C1O2 (stereo not given)  -42%
3. O=C(O)C1=CN=C(C(=O)O)NN1  -28.8%
4. O=C(CO)c1ccc(-c2ccccc2)cc1  -19.1%
5. CC(=O)SC1CC2CCC1C2 (stereo not given)  -17.4%
6. O=S1(=O)OCOS(=O)(=O)OCO1  -14.2%
7. O=C(O)C1(NO)CCCCC1  -11.8%
8. CCOC(=O)N(CCCl)C(=O)C(C)C  -10.6%
9. O=C(c1nc2ccccc2[nH]1)N1CCN(c2ccccc2)CC1  -9%
10. COc1ccc(C2OC(=O)C(=O)C2=O)cc1OC (stereo not given)  -8.45%
11. COc1ccc(/C=C2\N=C(c3ccc([N+](=O)[O-])cc3)OC2=O)cc1  -8.35%
12. Cc1cnc(N)s1  -7.8%
13. CN(C)C(=S)/N=c1\ssc(=S)n1Cc1ccccc1  -4.55%
14. CS(=O)(=O)OCC1NC(=O)C(COS(C)(=O)=O)NC1=O (stereo not given)  -3.15%
15. COc1cc(C(O)C(CO)Oc2c(OC)cc(C3OCC4C(c5cc(OC)c(O)c(OC)c5)OCC34)cc2OC)ccc1O (stereo not given)  -2.05%
16. CNc1ccn(C2OC(CO)C(O)C2O)c(=O)n1 (stereo not given)  -2.05%
17. Cc1ccc(S(=O)(=O)n2ccnc2)cc1  -1.25%
18. CCCC(C)C(=O)OC1CCCCC1 (stereo not given)  -0.85%
19. O=C(Cc1ccccc1)Nc1cccc2ccccc12  0.8%
20. O=S(=O)(N1CCCCC1)N1CCCCC1  0.85%
21. COc1cc(/C=C/C(=O)Oc2ccccc2)ccc1C(=O)O/C=C/c1ccccc1  1.85%
22. Nc1cn[nH]c(=O)n1  2%
23. Cc1cc(=O)n2c(n1)Nc1ccccc1C2  2.75%
24. CCOC(=O)c1c[nH]c2c(=O)n(C)c(=O)[nH]c12  3.5%
25. O=C(N/N=C\c1coc([N+](=O)[O-])c1)N/N=C/c1ccoc1  3.65%
26. O=C(OC1COC(n2c(=O)oc3ccc(Cl)cc32)C(OC(=O)c2ccccc2)C1OC(=O)c1ccccc1)c1ccccc1 (stereo not given)  6.8%
27. CC(C)CC1NC(=O)C(C(C)C)NC(=O)CC(C)COC(=O)C(CC(C)C)N(C)C(=O)C(C(C)C)NC(=O)C(C(C)C)OC1=O (stereo not given)  7.55%
28. O=C1c2ccccc2C(=O)N1/N=C\c1ccc(O)cc1  7.6%
29. O=C(Nc1ccccc1Cl)c1ccc(Cl)cc1  8.05%
30. Nc1ccc(C(=O)Nc2ccc3c(ccc4ccccc43)c2)cc1  13.8%
31. CCCCCCC(C#N)(CCN(C)C)c1ccccc1 (stereo not given)  14.3%
32. N#CC(C(=O)C(=O)Nc1cccc(C(F)(F)F)c1)c1c(Cl)cccc1Cl (stereo not given)  17.1%
33. CC(C)OC(=O)c1cc(N)ccc1Cl  17.4%
34. O=[N+]([O-])C1C=Nc2ccccc2N=C1  18.1%
35. CCOC(=O)N1C(c2ccccc2)N(c2ccccc2)C(c2ccccc2)N1C(=O)OCC (stereo not given)  22.9%
36. O=C1C(N=Cc2c(O)ccc3ccccc23)CON1C(c1ccccc1)(c1ccccc1)c1ccccc1 (stereo not given)  28.9%
37. CCc1nc2cc(F)ccc2[nH]c1=O  28.9%
38. Nc1c(S(=O)(=O)O)cc(Br)c2c1C(=O)c1ccccc1C2=O  38.7%
39. CSC1=Nc2ccccc2N=C(c2ccccc2)C1  52%
40. CC(=O)OC12CC3CCC4C(CCC5(C)C(C(C)CCCC(C)C)CCC45)C3(C)CC1O2 (stereo not given)  69.8%
